Reference: PubChem BioAssay AID504444 (National Center for Advancing Translational Sciences (NCATS), 2011)
Hit rate of the full screen: of about 360,000 compounds, about 7,500 (2.1%) were called active. Another 20% or so got no clear call; they are omitted. Calls come from the whole dose curve; as a rule, active = well fitted inhibition curve with a large enough effect; inconclusive = small, poorly fitted or top-dose-only effect, or effect the other way; inactive = flat fitted curve, though single readings scatter. The full list was thinned out, with actives kept by preference.

Assay: Nrf2 qHTS screen for inhibitors; note: nearly all actives have a fitted effect of over 60% in size
Conditions: A549 ARE-Fluc reporter, luciferase luminescence, 18-24 h; series mostly up to 46 µM; activity change, negative = inhibition: at the top concentration
Summary of the method: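 Nrf2 function is reported as luminescence of an ARE-controlled luciferase in A549 cells. Compounds were tested at several concentrations, and a CellTiter-Fluor read on the same wells flagged cytotoxicity.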
% is set by controls: 0 for no effect and ±100 for the full control effect; potency is the fitted concentration of half-maximal effect.

Compound	activity change, negative = inhibition	Potency
CCOc1ccccc1CNC(=O)c1ccc(-n2c(C)cc3c2CCC(C)C3)cc1 (configuration not stated)	9.8% (inactive)	
O=C(C1CCN(S(=O)(=O)c2cccs2)CC1)N1CCCCCC1	19.6% (inactive)	
CC[C@]12c3[nH]c4cc(CCC(=O)N(C)C)ccc4c3CCN1C(=O)[C@@H](CC(=O)NCCCn1ccnc1)C[C@@H]2C(=O)N1CCN(C(=O)C2CC2)CC1	2.04% (inactive)	
Cc1nn(-c2nc(-c3ccccc3)cc(C(F)(F)F)n2)c(C)c1Cl	-27.4% (inactive)	
Cc1ccc(NC(=O)CCNC(=O)c2ccc([N+](=O)[O-])cc2)cc1S(=O)(=O)N1CCOCC1	3.63% (inactive)	
COc1ccc(Cl)cc1NC(=O)CN(C)CC(=O)Nc1ccc2c(c1)OCO2	-16% (inactive)	
CC1CCN(C(=O)c2cccc(S(=O)(=O)N3CCCc4ccccc43)c2)CC1	-20.5% (inactive)	
CCOc1ccc(S(=O)(=O)c2cn(Cc3ccc(OC)cc3)c3ccc(F)cc3c2=O)cc1	-7.26% (inactive)	
Cc1cccc2nc(-c3ccc(Cl)s3)c(Nc3ccc4c(c3)OCCO4)n12	-12.5% (inactive)	
COc1ccccc1NC(=O)C(=O)c1cc(C)n(-c2ccccc2F)c1C	23.5% (inactive)	
O=C(c1ccncc1)N1CCN(S(=O)(=O)c2cc(C(F)(F)F)cc(C(F)(F)F)c2)CC1	-0.0458% (inactive)	
Cc1ccc(S(=O)(=O)NC(=O)Nc2nc(-c3ccc(F)c(F)c3)cs2)cc1	5.15% (inactive)	
Cc1ccc(C(=O)CC2(O)C(=O)N(CCc3ccccc3)c3ccc(Br)cc32)cc1 (configuration not stated)	-10.1% (inactive)	
CCc1ccc(C2C(C(=O)Nc3ccccc3)=C(C)Nc3c(C(=O)Nc4ccc(C)cc4)cnn32)cc1 (configuration not stated)	-7.44% (inactive)	
O=C(NCCCN1CCOCC1)c1cn(-c2ccccc2)nc1-c1ccc(F)cc1	-5.73% (inactive)	
Oc1c(Cl)cc(Cl)c(Cl)c1Cc1c(O)c(Cl)cc(Cl)c1Cl		14.6 µM (active)
O=C(Nc1cc(S(=O)(=O)N2CCCCC2)ccc1Cl)C1COc2ccccc2O1 (configuration not stated)	-17.2% (inactive)	
COc1ccc(NS(=O)(=O)c2ccc(NC(=O)c3ccc(N(C)S(C)(=O)=O)cc3)cc2)cc1		16.4 µM (active)
CCOCCOC(=O)C1=C(C)NC(=O)NC1c1ccc2c(c1)OCO2 (configuration not stated)	-4.03% (inactive)	
COc1ccc(N(C)C(=O)C2CCN(S(=O)(=O)c3cccc4nsnc34)CC2)cc1		8.2 µM (active)
Cc1ccc2oc3c(c(=O)c2c1)C(c1ccc(O)cc1)N(Cc1ccc2c(c1)OCO2)C3=O (configuration not stated)	-8.81% (inactive)	
CCOC(=O)c1cc(=O)c2ccc(OCc3ccccc3)cc2o1	0.81% (inactive)	
Cc1ccc(SCC(=O)Nc2ccc3oc(-c4ccccc4C)nc3c2)cc1	22.1% (inactive)	

Compound	activity change, negative = inhibition	Potency
CCOC(=O)CN/C=C(\C#N)c1ccc(F)cc1	0.372% (inactive)	
Cc1ccc(Cl)cc1N1CCN(C(=O)c2cn(C)c3ccc(S(=O)(=O)N(C)C4CCCCC4)cc3c2=O)CC1	25.6% (inactive)	
N/C(=N\S(=O)(=O)c1cc(C(F)(F)F)cc(C(F)(F)F)c1)c1cccs1		20.6 µM (active)
Cc1ccccc1C(=O)Nc1sc2c(c1C(=O)N1CCC(C)CC1)CCCC2	3.62% (inactive)	
COc1ccc(NS(=O)(=O)c2ccc3oc(SCC(N)=O)nc3c2)cc1		23.1 µM (active)
CC(=O)N1c2ccc(S(=O)(=O)N3CCC(C(=O)N4CCN(c5ccccc5)CC4)CC3)cc2CC1C (configuration not stated)	-2.49% (inactive)	
COc1cccc(C2c3c(ncn(-c4cccc(Br)c4)c3=N)Oc3ccc4ccccc4c32)c1 (configuration not stated)	5.52% (inactive)	
Cn1ccc(NC(=O)Nc2ccc(Cl)cc2)n1	-23.4% (inactive)	
Cc1cc([N+](=O)[O-])c(=O)[nH]c1C	-28.4% (inactive)	
Cc1ccc(C)c(N2CCN(C(=O)Cn3nc(C)c4sc5ccccc5c4c3=O)CC2)c1	-25.7% (inactive)	
CCCOC(=O)c1cc2ccccc2oc1=O	-4.8% (inactive)	
NC(=O)c1ncn([C@@H]2O[C@H](CNCc3cnc(N4CCOCC4)s3)[C@@H](O)[C@H]2O)n1	-1.58% (inactive)	
COc1ccccc1Nc1nc(N)nc(N)c1S(=O)(=O)c1ccccc1	1.76% (inactive)	
N#Cc1nc(COc2ccc(-c3ccccc3)cc2)oc1NCc1cccnc1		13 µM (active)
CC(C)(C)c1ccc(Oc2ccc(N)cc2)cc1		4.11 µM (active)
CCCC12CN3CC(CCC)(CN(C1)C3c1c[nH]c3ccc(OC)cc13)C2=O (configuration not stated)	-15.7% (inactive)	
CCOc1ccc(NC(=O)COC(=O)C2CCC(=O)N2)c([N+](=O)[O-])c1 (configuration not stated)	3.43% (inactive)	
CN1C(=O)C(CC(=O)Nc2ccccc2)S/C1=N/c1nccs1 (configuration not stated)	2.37% (inactive)	
Cc1ccc(C)c(N2CCN(C(=O)Cn3ncn4cccc4c3=O)CC2)c1		23.1 µM (active)
COc1ccc(N2C(=O)CS(=O)(=O)C23C(=O)N(Cc2ccc(C)cc2)c2ccccc23)cc1Cl (configuration not stated)	21.7% (inactive)	
Cc1cc(C)cc(OCC(=O)Nc2ccc(N3CCOCC3)cc2N2CCOCC2)c1	-24.6% (inactive)	
CCOC(=O)C/C(C)=N\Nc1ccc([N+](=O)[O-])cc1[N+](=O)[O-]	-12.2% (inactive)	
Cc1sc2nc(CC(N)=O)[nH]c(=O)c2c1-c1ccccc1	1.14% (inactive)	

Compound	activity change, negative = inhibition	Potency
CCc1ccc(S(=O)(=O)n2ccnc2)cc1	29.8% (inactive)	
Cc1cccc(N2O[C@H]3C=CC2CCCC3)n1	26.1% (inactive)	
O=C(CC(O)(C(F)(F)F)C(F)(F)F)Nc1ccc(Cl)c(Cl)c1		2.91 µM (active)
CC1CCc2[nH]c3ccc(C(=O)N(C)CC(=O)Nc4cccc(F)c4)cc3c2C1 (configuration not stated)	2.56% (inactive)	
N#CC1=C(N)Oc2cc(N)ccc2C1c1ccccc1 (configuration not stated)	-15.3% (inactive)	
Cc1ccc(NC(=O)CCCNC(=O)c2ccc(Cl)cc2)cc1S(=O)(=O)N1CCOCC1	-7.44% (inactive)	
COc1ccc(-c2nc(=N)sn2-c2ccccc2)cc1	24% (inactive)	
CCc1nn(CC(=O)Nc2cc(C)cc(C)c2)c(=O)c2cc3sccc3n12	9.2% (inactive)	
CN(C)c1ccc(/C=N\S(=O)(=O)c2ccccc2)cc1	0.274% (inactive)	
CC1=C(C(=O)NC2CC(C)(C)Cc3c2cnn3-c2ccc(C)cc2)OCCO1 (configuration not stated)	-24% (inactive)	
CCCCOc1ccc(-c2ncc(C(=O)OCC)c(N)n2)cc1	-13.9% (inactive)	
CCOc1ccc(Nc2nc3c(S(=O)(=O)c4cccc(Cl)c4)nnn3c3ccsc23)cc1		14.6 µM (active)
CCCCNc1nc2c(c(=O)[nH]c(=O)n2C)n1CCOc1ccccc1	-19.7% (inactive)	
CCCS(=O)(=O)N1CCC(n2c(C(F)(F)F)nc3cccnc32)CC1	-6.94% (inactive)	
COC1C(CO)OC(n2cnc3c(=S)nc(N)[nH]c32)C1O (configuration not stated)	-1.21% (inactive)	
Cc1cc(C(=O)OCC(=O)Nc2nnc(C(C)C)s2)c2ccccc2n1	-6.29% (inactive)	
CCN1CCC2(CC1)N=C(c1ccc(F)cc1)C(=S)N2C(=O)c1ccc(C)cc1		16.4 µM (active)
COc1cccc(CNC(=O)CN2C(=O)NC(Cc3ccccc3)(c3ccccc3)C2=O)c1 (configuration not stated)	0.418% (inactive)	
COc1ccc2sc(-c3ccc(N(C)C)cc3)c(C#CCO)c2c1	-17.9% (inactive)	
O=C(CN1C(=O)NC2(CCCCCC2)C1=O)Nc1ccc([N+](=O)[O-])cc1	-1.58% (inactive)	
COc1ccc(CCC(=O)c2ccc(OC)cc2)cc1	5.47% (inactive)	
COc1ccccc1-c1cc2nc(C)c(CCC(=O)NC3CCCCC3)c(C)n2n1	-10.5% (inactive)	
NC(=O)C1CCN(C(=O)c2ccc(C(F)(F)F)cc2)CC1	-15.4% (inactive)	

Compound	activity change, negative = inhibition	Potency
COc1ccc(C(=O)OCC(=O)c2cc(C)n(CC3CCCO3)c2C)cc1[N+](=O)[O-] (configuration not stated)	-11.4% (inactive)	
COc1cccc(Cn2c(SCc3ccc(C(=O)N4CCCCC4)cc3)nc3ccncc32)c1		18.4 µM (active)
O=C(c1ccc(C(F)(F)F)cc1)N1CCC(c2nc(-c3ccc(S(=O)(=O)N4CCCC4)cc3)no2)CC1		7.31 µM (active)
CNC(=O)c1cccc2nc3ccccc3nc12		5.8 µM (active)
Cn1c2ccccc2c(=O)c2c(O)cccc21	28% (inactive)	
CC(C)Cn1c(N)c(C(=O)COC(=O)CN2C(=O)C3CC=CCC3C2=O)c(=O)n(C)c1=O (configuration not stated)		4.61 µM (active)
CC(=O)OC1CCC2C3CCC4=C(CC(F)C(=O)C4)C3CCC12C (configuration not stated)	-23.5% (inactive)	
COC(=O)c1ccc(CNC(=O)Cn2cc(C)c(=O)[nH]c2=O)cc1	-7.9% (inactive)	
COc1ccccc1NC(=O)c1oc2ccccc2c1NC(=O)C(C)C	-28.5% (inactive)	
COc1ccc(NC(=O)NC(C)c2c(-n3cccc3)sc(C)c2C)cc1OC (configuration not stated)		20.6 µM (active)
C=CC[C@@H](CC(=O)N[C@H](CO)Cc1ccccc1)C(=O)N[C@@H](COC(=O)[C@@H](CC=C)Cc1ccc(F)cc1)Cc1c[nH]c2ccccc12	5.43% (inactive)	
Cc1ccc(O)c(NC(=O)c2cc(-c3ccc(F)cc3)no2)c1	12.9% (inactive)	
COc1cc(C2CC(=O)Oc3cc(OC)c(OC)c(OC)c32)cc(OC)c1OC (configuration not stated)	-9.18% (inactive)	
Cc1cccc(NC(=O)c2ccc(COc3ccccc3[N+](=O)[O-])o2)n1	-18.1% (inactive)	
COc1cc(C2c3c(oc4ccccc4c3=O)C(=O)N2c2nc(C)c(C)s2)ccc1O (configuration not stated)	-0.391% (inactive)	
COc1ccc(-c2csc(NC(=O)c3ccc(N4C(=O)CCC4=O)cc3)n2)cc1OC	-0.264% (inactive)	
CC(=NNC(=O)c1ccncc1)c1ccc(Cl)c(Cl)c1	-1.76% (inactive)	
CCCn1c(NCc2ccc(N(CC)CC)cc2)nc2ccccc21	1.93% (inactive)	
CCCCn1c(SCc2ncc(-c3ccccc3)o2)nc2cc(S(N)(=O)=O)ccc21		14.6 µM (active)
CC(=O)OCC(=O)C1(O)CCC2C3CC(C)C4=CC(=O)CCC4(C)C3C(O)CC21C (configuration not stated)		0.082 µM (active)
CC(=O)Nc1nc2ccccc2n1Cc1ccc(C)cc1		18.4 µM (active)
Cc1cc(C2=NNC(=Nc3ccc(S(=O)(=O)N4CCOCC4)cc3)SC2)c(C)n1CC1CCCO1 (configuration not stated)	14% (inactive)	
CC(C)=C1SC(N2CCN(c3ccc(C)c(Cl)c3)CC2)=NC1=O	-13.3% (inactive)	
